Laboratory results from PubChem BioAssay (Tox21).
Inconclusive results are not listed. Calls of active or inactive are those of the source. Unless noted, the call rests on the fitted dose curve; in most records, active means well fitted curve in the direction sought with a large enough effect in the repeat runs; inconclusive means weak or mixed curves; inactive means no such curve, though single readings can be large; an effect the other way counts as inactive or inconclusive. Non-standard residues stand in square brackets, D forms with d. Residues, ends and D or L forms follow the SMILES beside them. *: point of attachment. Sta = CC(C)C[C@H](N)[C@@H](O)CC(=O)O; Isovaleryl = CC(C)CC(=O)*

Legend:
[1] = qHTS assay for small molecule agonists of the p53 signaling pathway (AID 651631; calls by dose curve; further: nearly all actives have a fitted effect of over 15% in size)
How it was run: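 Readout was fluorescence from the LiveBLAzer FRET substrate, applied for 2 h at room temperature after 16 h compound exposure at 37 °C. Cells were the p53RE-bla HCT-116 line, with beta-lactamase driven by p53 response elements.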

[2] = qHTS assay for small molecules that induce genotoxicity in human embryonic kidney cells expressing luciferase-tagged ATAD5 (AID 651632); further: nearly all actives have a fitted effect of over 15% in size
How it was run: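 Test compounds were delivered by pin tool onto HEK293T reporter cells (2,000/well) expressing ATAD5 fused to luciferase. After 16 hr at 37C, 5% CO2, Amplite was added for 30 min at room temperature and luminescence was measured.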

[3] = qHTS assay for small molecule agonists of the p53 signaling pathway - cell viability (AID 651633; calls by dose curve; further: series mostly up to about 83 µM; nearly all actives have a fitted effect of over 30% in size)
How it was run: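 Viability counter-read: CellTiter-Glo luminescence (30 min, room temperature) in the same p53RE-bla plates. These plates had been exposed to compounds for 16 h at 37 C.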

[4] = qHTS assay for small molecule disruptors of the mitochondrial membrane potential - cell viability (AID 720634; calls by dose curve;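 further: human HepG2 liver cancer cells; series mostly up to about 83 µM; nearly all actives have a fitted effect of over 20% in size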)
How it was run: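 Same-well counter-screen: following the MMP dye addition, CellTiter-Glo was added to 1 hr compound-treated HepG2 cells and luminescence read after 30 min at room temperature.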

[5] = qHTS assay to test for compound auto fluorescence at 590 nm (red) in HepG2 cells (AID 720674)
How it was run: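 1 hr compound incubation on HepG2 cells, 37 C, 5% CO2; plate read ex 540 nm / em 590 nm; intensities reported as Rose Bengal sodium equivalents.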

[6] = qHTS assay to test for compound auto fluorescence at 535 nm (green) in HepG2 cells (AID 720675)
[7] = qHTS assay to test for compound auto fluorescence at 460 nm (blue) in HEK293 cells (AID 720678)
How it was run: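 Triamterene serves as the blue fluorophore standard. Compound signal at 405/460 nm is read in HEK293 wells (2,000 cells, 10% dialyzed FBS) after overnight treatment at 37C.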

[8] = qHTS assay to test for compound auto fluorescence at 590 nm (red) in HEK293 cells (AID 720679)
How it was run: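 We plated HEK293 cells in 10% dialyzed FBS medium, let them adhere for 4-5 hr, then added 23 nL compound. Overnight at 37C and 5% CO2 preceded fluorescence measurement at 540/590nm.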

[9] = qHTS assay to test for compound auto fluorescence at 460 nm (blue) in HEK293 cell free culture (AID 720681)
How it was run: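 Blue fluorescence (Ex 405/Em 460 nm, triamterene-equivalent) was read immediately after pin transfer of compound or DMSO into medium (DMEM, 10% FBS) without cells.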

[10] = qHTS assay to test for compound auto fluorescence at 535 nm (green) in HEK293 cell free culture (AID 720682)
How it was run: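 Compounds were pin-transferred into cell-free DMEM with 10% FBS, and green fluorescence was read at excitation 485 nm and emission 535 nm. Intensities were expressed as fluorescein-equivalent values.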

[11] = qHTS assay to test for compound auto fluorescence at 590 nm (red) in HEK293 cell free culture (AID 720683)
How it was run: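 Red-channel autofluorescence of compounds in culture medium (DMEM, 10% FBS), no cells, measured at 540/590 nm. Rose Bengal sodium is the reference fluorophore for equivalence.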

[12] = qHTS assay to test for compound auto fluorescence at 590 nm (red) in HepG2 cell free culture (AID 720684)
How it was run: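 No cells present: MEM + 10% FBS only. Compound pinned in, red label read (540/590 nm). Activity = fluorescence equivalent to Rose Bengal sodium.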

[13] = qHTS assay to test for compound auto fluorescence at 460 nm (blue) in HepG2 cell free culture (AID 720685)
How it was run: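 Cell-free plates of MEM plus 10% FBS received 23 nL compound or DMSO vehicle; blue-channel (405/460 nm) intensity scored against triamterene as reference fluorophore.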

[14] = qHTS assay to test for compound auto fluorescence at 535 nm (green) in HepG2 cell free culture (AID 720686)
[15] = qHTS assay to test for compound auto fluorescence at 460 nm (blue) in HepG2 cells (AID 720687)
How it was run: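 Blue-channel autofluorescence (Ex/Em 405/460 nm, triamterene-equivalent) was measured after 1 hr compound exposure at 37 C, 5% CO2. Cells were HepG2, plated overnight at 37 C in MEM plus 10% FBS.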

[16] = molecular target: Glucocorticoid receptor (Homo sapiens) (UniProt P04150); assay: qHTS assay to identify small molecule agonists of the glucocorticoid receptor (GR) signaling pathway (AID 720691; active means well fitted activation curve with a large enough effect in the signal ratio in the repeat runs, not every such curve was filed as active; the % refers to the signal ratio)
How it was run: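 A HeLa cervical cancer line expressing GR and a glucocorticoid response element-driven beta-lactamase gene is treated with compounds for 18 h; LiveBLAzer B/G FRET substrate is then applied and fluorescence read.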

[17] = molecular target: Glucocorticoid receptor (Homo sapiens) (UniProt P04150); assay: qHTS assay to identify small molecule antagonists of the glucocorticoid receptor (GR) signaling pathway (AID 720692; active means well fitted inhibition curve with a large enough effect in the signal ratio in the repeat runs, not every such curve was filed as active; the % refers to the signal ratio)
How it was run: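 GRE-bla HeLa line, dex-stimulated (5 nM final). Compound exposure 18 h, 37 C. Beta-lactamase FRET read after 2 h RT substrate.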

[18] = qHTS assay for small molecules that induce genotoxicity in human embryonic kidney cells expressing luciferase-tagged ATAD5 - cell viability (AID 651634; calls by dose curve; further: nearly all actives have a fitted effect of over 25% in size)
How it was run: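 Quantitative high-throughput format. HEK293T cells expressing ATAD5 fused to luciferase were plated at 2,000 cells/well and treated 15.5 hr with compound versus DMSO. Viability was determined by fluorescent live-cell protease substrate, 30 min at 37C.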

[19] = qHTS assay for small molecule disruptors of the mitochondrial membrane potential (AID 720635)
How it was run: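 Mitochondrial membrane potential tracked with Mito-MPS dye, red aggregates (ex 540/em 590 nm) against green monomers (ex 490/em 535 nm). Compound treatment 1 hr at 37C, dye 30 min in HepG2.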

[20] = qHTS assay to test for compound auto fluorescence at 535 nm (green) in HEK293 cells (AID 720680)
On the % scale 0 is the no-effect control and ±100 the full control effect.

Glucocorticoid receptor (Homo sapiens), sequence (P04150 whole entry, looked up): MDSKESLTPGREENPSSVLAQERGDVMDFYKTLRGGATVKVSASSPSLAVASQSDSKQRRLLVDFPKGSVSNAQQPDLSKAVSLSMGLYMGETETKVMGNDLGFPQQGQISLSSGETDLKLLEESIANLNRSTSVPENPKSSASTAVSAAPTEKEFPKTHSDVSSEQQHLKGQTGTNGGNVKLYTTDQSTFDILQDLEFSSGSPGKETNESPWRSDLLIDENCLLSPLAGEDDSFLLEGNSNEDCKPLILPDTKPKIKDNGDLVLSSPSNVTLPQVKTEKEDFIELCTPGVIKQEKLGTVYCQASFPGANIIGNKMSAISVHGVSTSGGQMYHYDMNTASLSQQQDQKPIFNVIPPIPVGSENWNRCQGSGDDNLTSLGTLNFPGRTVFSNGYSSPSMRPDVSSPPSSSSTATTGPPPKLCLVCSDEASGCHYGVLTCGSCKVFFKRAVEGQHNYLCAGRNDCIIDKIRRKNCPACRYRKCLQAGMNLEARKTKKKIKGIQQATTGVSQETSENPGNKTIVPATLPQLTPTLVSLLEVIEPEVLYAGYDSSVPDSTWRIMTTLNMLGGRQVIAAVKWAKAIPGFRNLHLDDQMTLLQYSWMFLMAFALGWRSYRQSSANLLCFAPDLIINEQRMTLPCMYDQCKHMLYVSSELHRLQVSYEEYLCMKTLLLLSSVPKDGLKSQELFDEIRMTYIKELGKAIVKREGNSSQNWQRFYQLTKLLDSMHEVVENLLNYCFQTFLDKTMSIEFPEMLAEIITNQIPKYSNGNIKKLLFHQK

Nc1ccc(C(=O)NCC(=O)O)cc1
inactive: Potency [1] | Potency [2] | outcome [3] | outcome [4] | fluorescence, relative to Rose Bengal [5] 0.477% [at 18.6 µM] | fluorescence, % of fluorescein control [6] 0.0596% [at 18.6 µM] | fluorescence, % of triamterene [7] -0.0255% [at 18.6 µM] | fluorescence, % of fluorescent control [8] -0.524% [at 18.6 µM] | fluorescence, % of fluorescent control [9] 0.0205% [at 18.6 µM] | activity change [10] -0.0258% [at 18.6 µM] | fluorescence, % of fluorescent control [11] -0.0926% [at 18.6 µM] | fluorescence, % of Rose Bengal [12] -0.0233% [at 18.6 µM] | fluorescence, % of fluorescent control [13] -0.124% [at 18.6 µM] | fluorescence, % of fluorescein control [14] 0.0021% [at 18.6 µM] | fluorescence, % of fluorescent control [15] -0.0546% [at 18.6 µM] | Potency [16] | outcome [17]

CN(C)CCc1c[nH]c2ccc(CS(=O)(=O)N3CCCC3)cc12
inactive: Potency [1] | Potency [2] | outcome [18] | outcome [4] | Potency [19] | outcome [5] | outcome [7] | outcome [8] | outcome [9] | outcome [10] | outcome [11] | outcome [12] | outcome [13] | outcome [15]

CC(C)CC(=O)N[C@H](C(=O)N[C@H](C(=O)N[C@@H](CC(C)C)[C@@H](O)CC(=O)N[C@@H](C)C(=O)N[C@@H](CC(C)C)[C@@H](O)CC(=O)O)C(C)C)C(C)C (Isovaleryl-VV[Sta]A[Sta]-OH)
inactive: Potency [1] | Potency [2] | outcome [3] | Potency [19] | outcome [5] | outcome [7] | outcome [8] | outcome [20] | outcome [9] | outcome [10] | outcome [12] | outcome [13] | outcome [14] | outcome [15]

CC(C)C[P+](C)(CC(C)C)CC(C)C
inactive: Potency [1] | Potency [2] | outcome [3] | outcome [4] | outcome [5] | outcome [6] | outcome [8] | outcome [9] | outcome [10] | outcome [11] | outcome [12] | outcome [13] | outcome [15] | Potency [16]

COc1cnc(NS(=O)(=O)c2ccc(N)cc2)nc1
inactive: Potency [1] | Potency [2] | outcome [3] | Potency [19] | fluorescence, relative to Rose Bengal [5] -0.0895% [at 18.6 µM] | fluorescence, % of fluorescein control [6] -0.0734% [at 18.6 µM] | fluorescence, % of triamterene [7] 0.0096% [at 18.6 µM] | fluorescence, % of fluorescent control [8] 0.0444% [at 18.6 µM] | fluorescence, % of fluorescein [20] -0.0702% [at 18.6 µM] | fluorescence, % of fluorescent control [9] 0.0732% [at 18.6 µM] | activity change [10] -0.0115% [at 18.6 µM] | fluorescence, % of fluorescent control [11] -0.0163% [at 18.6 µM] | fluorescence, % of Rose Bengal [12] 0.414% [at 18.6 µM] | fluorescence, % of fluorescent control [13] 0.0024% [at 18.6 µM] | fluorescence, % of fluorescein control [14] 0.0043% [at 18.6 µM] | fluorescence, % of fluorescent control [15] 0.0082% [at 18.6 µM] | Potency [16] | outcome [17]

C[C@@H]1CC[C@@]2(OC1)O[C@H]1C[C@H]3[C@@H]4CC[C@H]5C[C@@H](O)CC[C@]5(C)[C@H]4CC(=O)[C@]3(C)[C@H]1[C@@H]2C
inactive: Potency [1] | Potency [2] | outcome [18] | outcome [4] | Potency [19] | fluorescence, relative to Rose Bengal [5] -1.11% [at 18.6 µM] | fluorescence, % of fluorescein control [6] -0.248% [at 18.6 µM] | fluorescence, % of fluorescent control [8] 0.373% [at 18.6 µM] | fluorescence, % of fluorescein [20] -0.0442% [at 18.6 µM] | fluorescence, % of fluorescent control [9] 0.012% [at 18.6 µM] | activity change [10] -0.0372% [at 18.6 µM] | fluorescence, % of Rose Bengal [12] 0.0999% [at 18.6 µM] | fluorescence, % of fluorescent control [13] 0.0653% [at 18.6 µM] | fluorescence, % of fluorescein control [14] 0.0232% [at 18.6 µM] | fluorescence, % of fluorescent control [15] -0.13% [at 18.6 µM]

NCC1CCC(C(=O)Oc2ccc(CCC(=O)O)cc2)CC1 (stereo not drawn)
inactive: Potency [1] | Potency [2] | outcome [3] | outcome [4] | Potency [19] | outcome [5] | outcome [6] | outcome [7] | outcome [8] | outcome [20] | outcome [9] | outcome [10] | outcome [12] | outcome [13] | outcome [14] | outcome [15]

c1coc(Cn2cccc2)c1
inactive: Potency [1] | Potency [2] | outcome [3] | outcome [4] | Potency [19] | outcome [5] | outcome [8] | outcome [20] | outcome [9] | outcome [10] | outcome [12] | outcome [13] | outcome [14] | outcome [15] | outcome [17]
